We go through 5 compounds from PubChem BioAssay.

The source made the active and inactive calls. Unless noted, the rule behind the calls is not given here.

A short description of experiment [1]: compounds binding Alexa647 anti-His antibody – biochemical, small-molecule microarray, 635 nm fluorescence, artefact control for SMM control protein annotation, primary screen (AID 1128).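 Note: score merges feature fluorescence with signal-to-noise for each printed compound spot.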 The conditions noted are these: higher = more signal.
In experiment [2] the test system is Human papillomavirus type 1a E7 protein (residues 1-88). Kind of experiment: HPV1a E7 small-molecule binders, primary screen, biochemical, small-molecule microarray, residues 1-88, 635 nm (AID 1129). Conditions: small-molecule microarray binding, fluorescence 635 nm; higher = more signal.
Experiment [3] has as its target Focal adhesion kinase 1 (Homo sapiens) (UniProt Q05397). Briefly: PTK2 protein binding on printed compound slides – biochemical, small-molecule microarray, 635/667 nm fluorescence, BSA, DTT, primary screen (AID 1130).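 Note: composite of spot emission at 667 nm and signal to noise over triplicate slides.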 Conditions: 635 nm fluorescence, higher = more signal.
The test system of experiment [4] is Fibrinogen (Alexa647-labelled). Kind of experiment: Alexa647-fibrinogen binding to printed small molecules – biochemical, small-molecule microarray, 635/667 nm fluorescence, artefact control for SMM control-protein annotation, profiling panel (AID 1131).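 Note: z-score merges 667 nm fluorescence with per-spot signal-to-noise over triplicate slides.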 Conditions: fibrinogen-A647 binding fluorescence, higher = more signal.
Experiment [5] deals with Follistatin (Homo sapiens) (UniProt P19883). Briefly: FST protein binding to printed compounds – biochemical, small-molecule microarray, 635/667 nm fluorescence, primary screen (AID 1132). The conditions noted are these: 635 nm fluorescence, higher = more signal.
Experiment [6] deals with Fibroblast growth factor 2 (Homo sapiens) (UniProt P09038). Briefly: basic fibroblast growth factor binding to printed compounds – biochemical, small-molecule microarray, 635/667 nm fluorescence, primary screen (AID 1133). Conditions: FGF2, fluorescence 635/667, higher = more signal.
A short description of experiment [7]: JC-1 mitochondrial potential readout, lung cancer cells – cell-based, A549, JC-1 fluorescence, basal, 24 h, 100 nL, profiling panel (AID 1138).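 Note: A549 lung adenocarcinoma cells under basal conditions with no added stimulus; test concentration not given here.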 Conditions: higher = more signal.
For the next experiment, the system named is Lefty1. Kind of experiment: Lefty1 protein binding to printed compounds – biochemical, small-molecule microarray, 635/667 nm fluorescence, primary screen (AID 1139). The conditions noted are these: fluorescence 635/667, higher = more signal.
The test system of experiment [8] is wheat germ agglutinin (Triticum aestivum), Alexa647-labelled. Briefly: Alexa647-WGA lectin binding to printed small molecules – biochemical, small-molecule microarray, 635/667 nm fluorescence, artefact control for SMM control-protein annotation, profiling panel (AID 1140).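 Note: score merges 667 nm feature emission with signal to noise over triplicate slides.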 The conditions noted are these: WGA-A647 binding, 635 nm fluorescence, higher = more signal.

Experiment [9] addresses Luciferin 4-monooxygenase (Photinus pyralis) (UniProt P08659). Kind of experiment: inhibition of purified Photinus pyralis luciferase – biochemical, luminescence, purified enzyme, 2006 set, primary screen (AID 1141).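 Note: cell-free assay with purified firefly luciferase at 100 ng per well in PBS; test concentration not given here.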 Conditions: purified firefly luciferase, SteadyGlo luminescence, 30 min; higher = more signal, called active from +8 up or from −8 down.
Experiment [10] deals with Wnt5a (protein binding on small-molecule microarray). Briefly: small molecules binding Wnt5a protein – biophysical, small-molecule microarray, 635/667 nm fluorescence, primary screen (AID 1142).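 Note: fluorescence read at 667 nm with signal to noise per printed feature.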 Conditions: 635 nm fluorescence, higher = more signal.
The nature of experiment [11]: ATP-based viability of Huh7 replicon cells – cell-based, CellTiter-Glo luminescence, basal, 48 h, cytotoxicity control for HCV replication inhibitor project, primary screen (AID 1143).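 Note: Huh7 hepatoma cells carrying a hepatitis C replication reporter with no stimulus; test concentration not given here.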 The conditions noted are these: higher = more signal, called active from +8 up or from −8 down.
Experiment [12] in a line: Pseudomonas biofilm growth suppression – PAO1 strain, BacTiter-Glo luminescence, LB-PBS, primary screen (AID 1144). The conditions noted are these: P. aeruginosa PAO1 biofilm, 12 h, higher = more signal.
Experiment [13] can be described thus: basal CRE-LacZ reporter activity in PC12 – cell-based, unstimulated, primary screen (AID 1145). Conditions: no forskolin, luminescence, 4.5 h, higher = more signal, called active from +8 up or from −8 down.
A short description of experiment [14]: forskolin-driven CRE-LacZ activity in PC12 – cell-based, CRE-LacZ reporter, forskolin-stimulated, primary screen (AID 1146).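 Note: PC12 cells with 6xCRE LacZ reporter stimulated by forskolin 10 µM; beta-galactosidase reporter signal reflecting CREB driven transcription.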 The conditions noted are these: luminescence, 4.5 h, higher = more signal, called active from +8 up or from −8 down.
Experiment [15] deals with Streptavidin (Streptomyces avidinii) (UniProt P22629). Briefly: compounds binding control protein streptavidin – biophysical, small-molecule microarray, 635/667 nm fluorescence, artefact control for SMM compound annotation, primary screen (AID 1147).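 Note: signal reflects streptavidin binding to arrayed compounds as a control protein.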 Conditions: higher = more signal.
The nature of experiment [16]: probe aInhba binding on compound microarray – biochemical, small-molecule microarray, 635/667 nm fluorescence, primary screen (AID 1148).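 Note: score merges 667nm spot fluorescence with signal-to-noise for antibody binding to printed compounds.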 The conditions noted are these: higher = more signal.
Experiment [17] addresses Torsin-1A (Homo sapiens) (UniProt O14656). Briefly: TOR1A wild-type binding on microarray – cell lysate, small-molecule microarray, lysate, 635/667 nm, primary screen (AID 1149). Conditions: COS7 hTOR1A-WT lysate, 635 nm fluorescence, higher = more signal.
Experiment [18] has the same target. Briefly: torsin A mutant lysate binding on microarrays – cell lysate, small-molecule microarray, COS7 lysate, 635/667 nm fluorescence, primary screen (AID 1150).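 Note: score pools 667 nm emission and signal to noise measuring lysate protein binding.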 The conditions noted are these: COS7 hTOR1A mutant lysate, 635 nm fluorescence, higher = more signal.
Experiment [19] concerns Sonic hedgehog protein (Shh). Kind of experiment: Sonic hedgehog microarray binding compounds – biochemical, small-molecule microarray, 635/667 nm fluorescence, primary screen (AID 1151).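 Note: Shh protein binding to compounds spotted on small-molecule microarray slides; score combines spot fluorescence intensity with signal-to-noise across triplicate slides.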 The conditions noted are these: 635 nm fluorescence, higher = more signal.

Chain of Torsin-1A (Homo sapiens) (O14656 whole entry, looked up): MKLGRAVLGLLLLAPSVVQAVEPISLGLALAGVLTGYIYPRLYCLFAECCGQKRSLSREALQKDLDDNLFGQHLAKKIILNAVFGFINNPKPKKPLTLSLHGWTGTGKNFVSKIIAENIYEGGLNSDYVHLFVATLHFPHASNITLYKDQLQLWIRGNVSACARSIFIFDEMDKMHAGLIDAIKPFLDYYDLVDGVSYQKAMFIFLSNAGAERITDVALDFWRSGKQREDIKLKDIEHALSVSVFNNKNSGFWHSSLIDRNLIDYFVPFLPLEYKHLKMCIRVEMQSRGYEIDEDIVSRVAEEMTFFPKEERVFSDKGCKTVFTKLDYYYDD
Chain of Focal adhesion kinase 1 (Homo sapiens) (Q05397 whole entry, looked up): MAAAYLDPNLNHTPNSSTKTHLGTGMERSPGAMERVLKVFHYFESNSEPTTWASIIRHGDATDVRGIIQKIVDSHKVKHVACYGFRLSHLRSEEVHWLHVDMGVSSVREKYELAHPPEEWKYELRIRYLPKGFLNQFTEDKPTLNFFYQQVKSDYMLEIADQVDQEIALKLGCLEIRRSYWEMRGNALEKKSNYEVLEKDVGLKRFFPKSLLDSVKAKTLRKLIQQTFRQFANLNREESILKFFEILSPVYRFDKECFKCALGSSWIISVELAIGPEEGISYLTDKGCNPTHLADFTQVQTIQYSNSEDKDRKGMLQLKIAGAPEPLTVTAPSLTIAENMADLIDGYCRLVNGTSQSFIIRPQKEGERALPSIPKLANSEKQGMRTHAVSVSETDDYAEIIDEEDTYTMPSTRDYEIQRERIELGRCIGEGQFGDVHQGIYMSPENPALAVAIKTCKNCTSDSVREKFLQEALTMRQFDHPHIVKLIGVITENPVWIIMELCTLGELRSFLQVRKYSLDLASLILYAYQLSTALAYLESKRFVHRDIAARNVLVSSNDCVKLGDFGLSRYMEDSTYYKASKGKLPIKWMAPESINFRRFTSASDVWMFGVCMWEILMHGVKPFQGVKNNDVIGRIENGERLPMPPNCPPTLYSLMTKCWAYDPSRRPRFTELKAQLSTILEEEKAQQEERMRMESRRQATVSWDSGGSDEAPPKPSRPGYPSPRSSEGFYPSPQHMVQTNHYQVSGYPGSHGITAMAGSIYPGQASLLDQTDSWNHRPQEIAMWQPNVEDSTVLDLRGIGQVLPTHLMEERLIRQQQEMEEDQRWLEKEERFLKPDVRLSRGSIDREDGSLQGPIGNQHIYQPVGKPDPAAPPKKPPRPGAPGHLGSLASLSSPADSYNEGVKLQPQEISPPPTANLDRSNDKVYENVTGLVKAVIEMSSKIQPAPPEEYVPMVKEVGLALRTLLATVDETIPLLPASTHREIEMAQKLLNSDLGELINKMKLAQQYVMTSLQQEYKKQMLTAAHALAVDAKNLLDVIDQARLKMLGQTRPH
Chain of Streptavidin (Streptomyces avidinii) (P22629 whole entry, looked up): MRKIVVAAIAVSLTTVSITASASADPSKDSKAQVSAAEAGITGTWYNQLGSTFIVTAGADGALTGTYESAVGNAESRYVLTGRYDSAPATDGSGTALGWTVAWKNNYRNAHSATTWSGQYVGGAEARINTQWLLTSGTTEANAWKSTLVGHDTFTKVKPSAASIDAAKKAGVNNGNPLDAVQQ
Chain of Luciferin 4-monooxygenase (Photinus pyralis) (P08659 whole entry, looked up): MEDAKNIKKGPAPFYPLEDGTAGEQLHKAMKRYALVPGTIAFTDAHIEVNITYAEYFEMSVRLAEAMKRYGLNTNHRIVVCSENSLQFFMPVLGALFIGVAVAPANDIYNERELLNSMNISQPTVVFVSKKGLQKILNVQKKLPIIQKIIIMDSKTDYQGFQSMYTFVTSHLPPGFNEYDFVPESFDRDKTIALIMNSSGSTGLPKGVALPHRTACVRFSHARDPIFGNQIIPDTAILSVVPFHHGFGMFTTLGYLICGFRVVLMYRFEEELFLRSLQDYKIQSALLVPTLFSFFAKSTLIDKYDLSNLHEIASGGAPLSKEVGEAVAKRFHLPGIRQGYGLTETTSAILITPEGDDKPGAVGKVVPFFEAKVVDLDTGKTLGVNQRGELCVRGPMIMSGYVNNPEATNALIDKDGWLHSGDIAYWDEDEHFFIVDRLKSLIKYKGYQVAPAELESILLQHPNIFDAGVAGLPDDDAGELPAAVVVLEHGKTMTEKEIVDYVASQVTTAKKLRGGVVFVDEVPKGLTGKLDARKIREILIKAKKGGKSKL
Chain of Follistatin (Homo sapiens) (P19883 whole entry, looked up): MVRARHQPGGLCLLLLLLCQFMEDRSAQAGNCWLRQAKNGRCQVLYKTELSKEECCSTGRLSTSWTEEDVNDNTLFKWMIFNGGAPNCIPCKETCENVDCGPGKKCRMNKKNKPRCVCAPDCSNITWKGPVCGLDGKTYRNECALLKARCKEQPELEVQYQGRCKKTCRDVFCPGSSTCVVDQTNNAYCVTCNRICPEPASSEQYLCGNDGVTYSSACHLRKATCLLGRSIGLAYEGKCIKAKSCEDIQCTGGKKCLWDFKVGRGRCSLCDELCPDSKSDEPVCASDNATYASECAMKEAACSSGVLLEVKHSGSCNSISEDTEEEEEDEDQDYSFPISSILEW
Chain of Fibroblast growth factor 2 (Homo sapiens) (P09038 whole entry, looked up): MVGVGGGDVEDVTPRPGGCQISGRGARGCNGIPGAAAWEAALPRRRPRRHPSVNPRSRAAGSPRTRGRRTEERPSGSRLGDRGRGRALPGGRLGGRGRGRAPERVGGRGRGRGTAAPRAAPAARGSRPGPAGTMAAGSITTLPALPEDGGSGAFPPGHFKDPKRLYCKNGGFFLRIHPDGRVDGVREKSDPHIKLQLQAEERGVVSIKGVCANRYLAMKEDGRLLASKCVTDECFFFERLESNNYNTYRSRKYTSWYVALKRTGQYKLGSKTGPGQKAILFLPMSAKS

Turning to `COC(=O)C1(CC(C)C)C=C2C(=C(C)C(=O)C2C)CN1` (stereo not given), the composite z-score in experiment [1] is 2.95; in [2], 0.098; in [3], 0.183; in experiment [4], -0.423; in [5] it was 0.901; in experiment [6], -0.583. For the same compound, the composite z-score is -0.368 in the experiment with Lefty1; 0.67 in [8]; 0.392 in experiment [10]; 0.351 in experiment [15]; 1.17 in [16]; 0.0384 with Torsin-1A (Homo sapiens) [17]. Further, the composite z-score is 0.276 in the experiment with Torsin-1A (Homo sapiens) [18] and -0.645 in [19]. Moreover, the z-score in [7] was 1.05; in experiment [9], 1.98 (inactive); in experiment [11], -0.109 (inactive); in experiment [12], 0.142 (inactive); in experiment [13] it was 0.0041 (inactive); in [14] it was 2.32 (inactive).
In the case of `CC[C@H]1C2=C3C(CC[C@H]4C(OCc5ccc(F)cc5C(F)(F)F)OC[C@](C)([C@@H]34)N(C(=O)OC(C)(C)C)C2)C(COC(C)=O)C1COC(C)=O` (stereo not given in full), the composite z-score is 1.3 in experiment [1]; 1.17 in experiment [2]; 0.178 in experiment [3]; 0.945 in experiment [4]; 0.165 in experiment [5]; -1.19 in experiment [6]. Besides, the composite z-score was -0.256 with Lefty1; 0.509 in experiment [8]; 0.374 in experiment [10]; 1.3 in experiment [15]; 0.214 in [16]; 0.129 with Torsin-1A (Homo sapiens) [17]. The values for the composite z-score (with Torsin-1A (Homo sapiens) [18]; in [19]) were 0.168 and -1.2, respectively. Besides, the z-score is 1.74 in [7]; 1.17 (inactive) in experiment [9]; -1.35 (inactive) in [11]; 0.729 (inactive) in [12]; 0.204 (inactive) in experiment [13]; 1.3 (inactive) in experiment [14].
`COC(=O)c1c2oc(c1C(=O)OC)C(=O)N[C@H](Cc1ccccc1)Cn1cc(nn1)C1(CCCCC1)NC(=O)N[C@H](CO)CC2`: the composite z-score is 0.633 in [1]; -0.594 in experiment [2]; 0.714 in experiment [3]; -0.252 in experiment [4]; -0.328 in experiment [5]; 0.94 in experiment [6]. Also, the composite z-score in the experiment on Lefty1 was 0.114; in [8], 0.722; in experiment [10], 0.075; in experiment [15], -0.626; in experiment [16], 0.161; with Torsin-1A (Homo sapiens) [17], 0.3. Also, the results for the composite z-score (with Torsin-1A (Homo sapiens) [18]; in experiment [19]) were 0.29 and 1.52, respectively. Further, the z-score in [7] is -0.318; in experiment [9] it was 0.181 (inactive); in experiment [11], 0.0261 (inactive); in [12] it was -0.72 (inactive); in [13] it was 8.64 (active); in experiment [14] it was 0.334 (inactive).
Regarding `COCCOC(=O)N1C(=O)[C@@]2(c3cc(C#CCCO)ccc31)[C@H](C(=O)N1CCN(c3ncccn3)CC1)[C@H]1C(=O)O[C@H](c3ccccc3)[C@H](c3ccccc3)N1[C@@H]2c1ccc(OCCO)cc1`, the composite z-score in [1] was 1.12; in [2], 1.23; in [3] it was -0.293; in [4] it was 0.972; in experiment [5], 1.21; in [6], 1.29. Also, the composite z-score was 0.92 in the experiment on Lefty1; 1.02 in experiment [8]; 0.624 in experiment [10]; 1.26 in experiment [15]; 0.0528 in experiment [16]; -0.279 with Torsin-1A (Homo sapiens) [17]. In addition, the values for the composite z-score (in the experiment with Torsin-1A (Homo sapiens) [18]; in [19]) were 0.458 and 1.99, respectively. For the same compound, the z-score in [7] was -1.28; in experiment [9], -0.21 (inactive); in experiment [11], -0.445 (inactive); in experiment [12], 0.386 (inactive); in experiment [13] it was 1.05 (inactive); in [14], 0.136 (inactive).
On to `O=C1NC(=O)C2C1C=CC(C(O)C(c1ccccc1)c1ccccc1)N2Nc1ccccn1` (stereo not given), for which the composite z-score came to 2.42 in [1]; 1.15 in experiment [2]; 0.595 in experiment [3]; 0.987 in [4]; 0.709 in experiment [5]; 1.06 in experiment [6]. In addition, the composite z-score in the experiment with Lefty1 was -0.0403; in experiment [8], 0.843; in experiment [10], 0.367; in experiment [15], -0.0787; in experiment [16] it was 0.096; with Torsin-1A (Homo sapiens) [17], 0.675. For the same compound, the composite z-score with Torsin-1A (Homo sapiens) [18] came out at 1.06; in experiment [19], 0.676. Moreover, the z-score is 0.669 in experiment [7]; -2.04 (inactive) in experiment [9]; 0.604 (inactive) in experiment [11]; -0.725 (inactive) in experiment [12]; -0.898 (inactive) in experiment [13]; -0.804 (inactive) in [14].
